This is a sample that favours compounds with a hit; in the whole collection about 1.6% have one here.
SUMO HTRF inh: blocks human SUMOylation mediated by UBC9 | actives 0.36% (n = 290,000) | AID 2006 | inhibition, % at 35 µM | P63279 | HTRF SUMOylation assay, SAE1/SAE2 + UBC9, in vitro; in the data active means inhibition above about 50%, passing the limit was not always enough
Target sequence (P63279 whole entry, looked up): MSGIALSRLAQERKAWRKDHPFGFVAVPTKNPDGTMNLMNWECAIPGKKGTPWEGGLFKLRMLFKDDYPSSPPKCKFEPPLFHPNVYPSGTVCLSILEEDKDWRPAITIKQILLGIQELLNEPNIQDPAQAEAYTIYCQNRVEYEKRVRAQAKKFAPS
NSD2 HMT inh: blocks human histone methyltransferase NSD2. NSD2 peptide methylation, AlphaScreen, 120 min. actives 0.54% (n = 310,000). O96028. inhibition, % at 12.5 µM; in the data active means inhibition above about 50%
SIRT5 block: blocks human SIRT5 desuccinylation of peptide; inhibition, % at 15 µM; Purified SirT5, succinyl-peptide AMC, trypsin-coupled fluorescence; Q9NXA8; actives 1.1% (n = 330,000); AID 652115; in the data active means inhibition above about 15%
Target sequence (Q9NXA8 whole entry, looked up): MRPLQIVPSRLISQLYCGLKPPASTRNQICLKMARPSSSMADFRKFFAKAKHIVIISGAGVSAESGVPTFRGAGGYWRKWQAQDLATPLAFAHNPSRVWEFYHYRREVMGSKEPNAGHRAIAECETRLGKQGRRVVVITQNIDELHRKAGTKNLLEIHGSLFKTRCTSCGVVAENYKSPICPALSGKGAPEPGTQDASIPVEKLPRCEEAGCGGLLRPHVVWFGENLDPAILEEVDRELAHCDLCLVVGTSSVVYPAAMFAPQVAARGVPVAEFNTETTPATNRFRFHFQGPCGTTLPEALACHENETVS
CASP6 VEID inh: inhibitors of human caspase-6; P55212; purified caspase-6, Z-VEID-R110 cleavage fluorescence; inhibition, % at 12.5 µM; actives 0.53% (n = 350,000); AID 686996;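 active means mean inhibition across replicates at least about 35%, with every replicate also reaching that limit, limit read from the data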;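 further: 0% = median of neutral control wells and 100% = no fluorescence left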
AlphaScreen art: counter-screen for NSD2 inhibitors: AlphaScreen artifacts; AlphaScreen artifact counterscreen, preloaded methylated H4 peptide; AID 1053174; shares compounds with NSD2 HMT inh; AC35, µM (series often up to 10 µM), for the others: top-dose activity change, negative = signal loss; actives 9.4% (n = 1,500); call rule not given here
The depositor's hits bear a star; / = not tested or not shown.

SMILES	SUMO HTRF inh	NSD2 HMT inh	SIRT5 block	CASP6 VEID inh	AlphaScreen art
CNCCCOc1cccc(OC(C)C)c1	12	92*	/	/	-3%
C[C@H]1CN([C@@H](C)CO)C(=O)CCCn2nncc2CO[C@H]1CN(C)Cc1cccc(O)c1	/	/	-2	1	/
C[C@@H]1CN([C@@H](C)CO)C(=O)c2cc(NS(=O)(=O)c3ccccc3)ccc2O[C@@H](C)CCCCO[C@@H]1CN(C)C(=O)CCC(F)(F)F	/	/	10	1	/
O=C(NN=C1C2CC3CC(C2)CC1C3)c1ccncc1	19	-4	/	/	/
CC(=O)c1ccccc1NS(=O)(=O)c1cccc2nonc12	-3	-1	2	2	/
C=CCn1c(NC(=O)c2ccc(Br)o2)c(S(=O)(=O)c2ccccc2)c2nc3ccccc3nc21	92	83*	/	/	0%
O=C(Nc1ccc(F)cc1)Oc1ccccc1N1CCOCC1	0	-4	/	8	/
Cc1c(C)n(Cc2ccccc2)c2ccc(C(=O)OCCCN(C)C)cc12	-21	90*	-3	-22	-11%
CNCc1ccccc1Sc1cccc(O)c1	0	74*	/	/	-4%
COc1ccc(N=c2scc(C)n2CCCN2CCCC2=O)cc1	-2	151*	-4	0	2%
Cn1c(=O)[nH]c(=O)c2c1nc(N/N=C/c1ccncc1)n2Cc1ccc(F)cc1	-4	62*	-2	0	-2%
[O-][n+]1cccc2c(Br)cc(Br)c(O)c21	-1	61*	-5	26	-5%
COc1ccc2c(c1)Cc1sc(NC(=O)c3cccnc3)nc1-2	90*	52*	-2	35	0%
Cc1cc(-c2n[nH]c(=S)n2N=Cc2cccc(OCc3ccccc3)c2)n[nH]1	/	63*	/	/	-9%
O=C(O)c1[nH]c2ccccc2c1C(c1cc(Cl)cc([N+](=O)[O-])c1O)c1c(C(=O)O)[nH]c2ccccc12	20	55*	12	8	-20%
C/C=C/c1cnc2c(c1)C(=O)N([C@H](C)CO)C[C@H](C)[C@@H](CN(C)C(=O)C1CCCCC1)O2	/	/	9	1	/
Cc1noc(C)c1NC(=O)N(C)C[C@@H]1Oc2ccc(N(C)C)cc2C(=O)N([C@@H](C)CO)C[C@@H]1C	/	/	2	0	/
Cc1noc(C)c1NC(=O)Nc1ccc2c(c1)C(=O)N([C@@H](C)CO)C[C@@H](C)[C@H](CN(C)C(=O)Nc1ccc(F)cc1)O2	/	/	-2	0	/
CNc1ncnc(Sc2nc(N)nc3nc[nH]c23)c1[N+](=O)[O-]	/	2	5	/	/
C[C@@H]1CN([C@H](C)CO)C(=O)Cc2cc(NC(=O)c3ccncc3)ccc2O[C@H]1CN(C)S(C)(=O)=O	/	/	0	0	/
CC(CN1CCN(C)CC1)OC(=O)c1ccccc1Cl (stereo unspecified)	20	3	/	/	/
Cc1csc(NC(=O)c2ccc(N3CCCC3=O)cc2)n1	8	-2	-2	-1	/
CCN(CC)CCNc1cc(C)c(C#N)c2nc3ccccc3n12	22	15	-4	0	/
C[C@@H]1CN([C@@H](C)CO)C(=O)Cc2cc(NC(=O)Nc3ccc(F)cc3)ccc2O[C@@H]1CN(C)S(=O)(=O)c1cccs1	/	/	1	-3	/
Cc1ccc(S(=O)(=O)N[C@@H]2CC[C@@H](CCNS(=O)(=O)Cc3ccccc3)O[C@H]2CO)cc1	/	/	-2	-4	/
SMILES	SUMO HTRF inh	NSD2 HMT inh	SIRT5 block	CASP6 VEID inh	AlphaScreen art
O=C(C[C@H]1C=C[C@H](NC(=O)Nc2ccc3c(c2)OCO3)[C@@H](CO)O1)NCc1ccc2c(c1)OCO2	/	/	0	1	/
C[C@@H]1CN([C@H](C)CO)S(=O)(=O)c2ccc(C#Cc3ccccc3F)cc2O[C@H]1CN(C)C	/	/	3	-1	/
C[C@H](CO)N1C[C@H](C)[C@@H](CN(C)C(=O)Nc2ccc3c(c2)OCO3)Oc2ncc(-c3cncnc3)cc2C1=O	/	/	-2	-5	/
CCOc1ccc(NC(=S)N2CCC(NC(=O)C3CCCCC3)CC2)cc1	-2	57*	-2	3	3%
CC(C)NC(=O)N(C)C[C@@H]1OCc2cnnn2CCCC(=O)N([C@H](C)CO)C[C@H]1C	/	/	0	-1	/
CC(C)(C)/C=N/NC(=O)CNC(=O)c1ccc2c(c1)OCCO2	15	50*	-4	7	-4%
COc1cc(NS(=O)(=O)c2ccc(NC(=S)NC(=O)/C=C/c3ccco3)cc2)ncn1	/	150*	-2	20	-4%
C=CCN1CCN(C(c2cccc(OC)c2OC)c2nnnn2CCC(C)C)CC1 (stereo unspecified)	6	98*	1	-3	-4%
Cc1ccc(S(=O)(=O)N2CCOCC2)cc1NC(=O)CSc1ccccn1	12	52*	2	0	-2%
CO[C@@H]1CN(C)C(=O)c2ccc(NS(=O)(=O)c3cn(C)cn3)cc2OC[C@@H](C)N(Cc2cccc(F)c2)C[C@H]1C	/	/	1	0	/
Nc1ccc(N(CCO)CCO)cc1	60	117*	-1	28	-4%
OC[C@@H]1[C@H](c2ccc(Br)cc2)[C@@H]2CN(Cc3cncnc3)CCCCN12	/	/	3	-2	/
Cc1ccccc1NCC(=O)Nc1cc(S(=O)(=O)N2CCCCC2)ccc1C	/	57*	3	-2	-7%
CC(C)NC(=O)Nc1ccc2c(c1)CC(=O)N([C@@H](C)CO)C[C@@H](C)[C@H](CN(C)Cc1ccc3c(c1)OCO3)O2	/	/	2	-5	/
COc1ccc2c3c([nH]c2c1)[C@H](CO)N(Cc1ccccn1)CC31CN(C(=O)c2ccccn2)C1	/	/	-5	/	/
Cc1ccc(Sc2ncccc2C(N)=O)cc1	/	106*	0	-1	-1%
CCOC(=O)c1sc2nc(C)nc(NCc3ccccc3OC)c2c1C	-11	0	-3	9	/
Cc1cccc(C)c1OCC(O)CNS(=O)(=O)c1ccccc1C(=O)N1CCCCC1 (stereo unspecified)	-10	105*	/	/	-6%
Fc1ccc(C2CCNCC2COc2ccc3c(c2)OCO3)cc1 (stereo unspecified)	16	64*	-3	-2	-20%
CN1C(=O)C(=O)/C(=C(/O)c2ccccc2)C1c1ccccc1 (stereo unspecified)	1	59*	2	-2	-1%
COC(=O)C(C)(C)NC(=O)c1cccs1	19	124*	-4	-1	1%
CN1CCN(C2=C(Cl)C(=O)c3ccccc3C2=O)CC1	/	106*	6	99*	-3%
CCCC(=O)Nc1ccc2c(c1)C(=O)N(C)C[C@@H](OC)[C@@H](C)CN(C(=O)c1ccncc1)[C@H](C)CO2	/	/	-2	-1	/
Cc1cccc(/C=N/NC(=O)C(C)Nc2cccc3ccccc23)n1 (stereo unspecified)	72	103*	/	/	-9%
COc1cc(/C=C2/C(=N)N3C(=NC2=O)SN=C3S(C)(=O)=O)ccc1OS(=O)(=O)c1ccc(C)cc1	16	17	9	5	/
CCn1cc(C(=O)Nc2ccccc2)c(=O)c2ccc(C)nc21	11	/	/	/	/
O=C(Oc1ccc[nH]c1=O)c1ccccc1	/	-2	-1	18	/
COc1ccc(-c2cc(C(=O)N3CCN(c4ncccn4)CC3)c3ccccc3n2)cc1OC	/	-3	3	8	/
